Test [1] can be described thus: Quantitative High-Throughput drug screen in 47 multiple myeloma cell lines against the NCATS MIPE library collection: Delta47_JCRB cell viability assay (AID 1918925; also: nearly all actives have a fitted effect of over 45% in size). Summed up:
(§1)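 Viability readout: CellTiter-Glo luminescence following 5 min room-temperature incubation with reagent. Prior exposure: 48 h, 37C, humidified 5% CO2, 500 cells per well.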

The nature of test [2]: Quantitative High-Throughput drug screen in 47 multiple myeloma cell lines against the NCATS MIPE library collection: AMO1_DSMZ cell viability assay (AID 1918927; also: nearly all actives have a fitted effect of over 30% in size). The method, boiled down:
as §1

Test [3] is described as follows: Quantitative High-Throughput drug screen in 47 multiple myeloma cell lines against the NCATS MIPE library collection: ARP1_JJKsccF8 cell viability assay (AID 1918928; also: nearly all actives have a fitted effect of over 40% in size). Summed up: (§2)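 ATP readout (CellTiter-Glo), 48 h drug incubation, 37 °C/5% CO2, 500 cells per well; normalisation to DMSO (100%) and media-only (0%) controls.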
A short description of test [4]: Quantitative High-Throughput drug screen in 47 multiple myeloma cell lines against the NCATS MIPE library collection: Karpas620_DSMZ cell viability assay (AID 1918959). Also: nearly all actives have a fitted effect of over 30% in size. Summed up:
(§3)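 Primary qHTS used for cherry-picking: cells at 500/well, library compounds for 48 h (37C, 5% CO2), luminescent ATP assay.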

A short description of test [5]: Quantitative High-Throughput drug screen in 47 multiple myeloma cell lines against the NCATS MIPE library collection: KHM11_PLB cell viability assay (AID 1918962). Also: nearly all actives have a fitted effect of over 35% in size. Summed up:
as §3

Test [6] in a line: Quantitative High-Throughput drug screen in 47 multiple myeloma cell lines against the NCATS MIPE library collection: JIM3_ECACC cell viability assay (AID 1918963; also: nearly all actives have a fitted effect of over 35% in size). Summed up:
as §3

A short description of test [7]: Quantitative High-Throughput drug screen in 47 multiple myeloma cell lines against the NCATS MIPE library collection: JIM1_ECACC cell viability assay (AID 1918964). Summed up:
as §1

Test [8] in a line: Quantitative High-Throughput drug screen in 47 multiple myeloma cell lines against the NCATS MIPE library collection: INA6_PLB cell viability assay (AID 1918965; also: nearly all actives have a fitted effect of over 55% in size). The method, boiled down: (§4)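 We plated 500 myeloma cells per well, pinned in MIPE 4.0 compounds, and incubated for 48 hours at 37C. ATP was then quantified with CellTiter-Glo, with DMSO and media-only wells defining 100% and 0%.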

A short description of test [9]: Quantitative High-Throughput drug screen in 47 multiple myeloma cell lines against the NCATS MIPE library collection: Karpas25_ECACC cell viability assay (AID 1918968; also: nearly all actives have a fitted effect of over 35% in size). Summed up:
as §1

The nature of test [10]: Quantitative High-Throughput drug screen in 47 multiple myeloma cell lines against the NCATS MIPE library collection: KMS12BM_JCRB cell viability assay (AID 1918971). Also: nearly all actives have a fitted effect of over 35% in size. The method, boiled down:
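Myeloma cells (500 per well) were exposed to MIPE 4.0 compounds by pin transfer and incubated 48 hours at 37C, 5% CO2. Viability was read as ATP by CellTiter-Glo luminescence, normalised to DMSO (100%) and media-only (0%) wells.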

Test [11] is described as follows: Quantitative High-Throughput drug screen in 47 multiple myeloma cell lines against the NCATS MIPE library collection: KMS12PE_JCRB cell viability assay (AID 1918972). Also: nearly all actives have a fitted effect of over 30% in size. The method, boiled down:
as §4

Test [12] can be described thus: Quantitative High-Throughput drug screen in 47 multiple myeloma cell lines against the NCATS MIPE library collection: ARD_JJKsccE7 cell viability assay (AID 1918929). Summed up: as §1
Test [13] in a line: Quantitative High-Throughput drug screen in 47 multiple myeloma cell lines against the NCATS MIPE library collection: KMM1_JCRB cell viability assay (AID 1918960). Also: nearly all actives have a fitted effect of over 30% in size.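 As to viability (% of DMSO): 100% = DMSO-treated cells and 0% = medium-only wells.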 The method, boiled down: as §2
Test [14] can be described thus: Quantitative High-Throughput drug screen in 47 multiple myeloma cell lines against the NCATS MIPE library collection: JJN3_DSMZ cell viability assay (AID 1918966; also: nearly all actives have a fitted effect of over 50% in size). Summed up: as §1
Test [15] can be described thus: Quantitative High-Throughput drug screen in 47 multiple myeloma cell lines against the NCATS MIPE library collection: KMS27_JCRB cell viability assay (AID 1918970). Also: nearly all actives have a fitted effect of over 30% in size. Summed up:
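CellTiter-Glo luminescence after 48 h drug exposure at 37 °C; 500 cells/well, 1536-well format, pin-tool compound addition; DMSO = 100%, media-only = 0% viability.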

The nature of test [16]: Quantitative High-Throughput drug screen in 47 multiple myeloma cell lines against the NCATS MIPE library collection: KMS20_JCRB cell viability assay (AID 1918973). Also: nearly all actives have a fitted effect of over 45% in size. The method, boiled down:
as §1

A short description of test [17]: Quantitative High-Throughput drug screen in 47 multiple myeloma cell lines against the NCATS MIPE library collection: KMS21BM_JCRB cell viability assay (AID 1918974). The note with it: ATP luminescence, 48 h; viability: at 45.8 µM (top of the series) unless noted. Summed up:
as §1

A short description of test [18]: Quantitative High-Throughput drug screen in 47 multiple myeloma cell lines against the NCATS MIPE library collection: H1112_PLB cell viability assay (AID 1918967; also: nearly all actives have a fitted effect of over 30% in size). The method, boiled down:
as §1

Test [19] is described as follows: Quantitative High-Throughput drug screen in 47 multiple myeloma cell lines against the NCATS MIPE library collection: EJM_DSMZ cell viability assay (AID 1918926; also: nearly all actives have a fitted effect of over 30% in size). Summed up: as §1
Test [20] can be described thus: Quantitative High-Throughput drug screen in 47 multiple myeloma cell lines against the NCATS MIPE library collection: Karpas417_ECACC cell viability assay (AID 1918961). Conditions: Karpas417 myeloma viability, CellTiter-Glo ATP luminescence, 48 h; viability (% of DMSO): at 45.8 µM (top of the series). The method, boiled down: as §4

Records with an inconclusive call do not appear. Activity calls are given as the source filed them. Calls follow the shape of the dose curve; as a rule, active = well fitted curve in the direction sought with a large enough effect; inconclusive = small, poorly fitted or top-dose-only effect, or another doubt; inactive = no such curve, though single readings can be large; an effect the other way counts as inactive or inconclusive.
Potency is read from the fitted curve at half-maximal effect.

In the case of `COc1cc(OC2CCN(C)CC2)ccc1Nc1ncc2c(n1)n(C1CCCC1)c(=O)n2C`, the Potency in test [1] is 5900 nM (active); in test [2], 11800 nM (active); in test [3], 16600 nM (active); in test [4], 23500 nM (active); in [5] it was 6620 nM (active); in test [6], 11800 nM (active). Also, the Potency in [7] was 11800 nM (active); in test [8] it was 3720 nM (active); in test [9], 6620 nM (active); in test [10], 9350 nM (active); in [11] it was 7430 nM (active).

For `NC1(Cc2ccc(Cl)cc2)CCN(c2ncnc3[nH]ccc23)CC1`, the Potency in test [1] was 935 nM (active); in test [2], 2090 nM (active); in [3], 2960 nM (active); in test [12], 935 nM (active); in [13] it was 3720 nM (active); in test [5] it was 2960 nM (active). In addition, the Potency in test [6] is 2960 nM (active); in test [7], 2960 nM (active); in test [8], 3720 nM (active); in [14], 13200 nM (active); in test [9] it was 1870 nM (active); in [15], 4690 nM (active). For the same compound, the Potency is 18700 nM (active) in test [10] and 3720 nM (active) in [11].

In the case of `CN(C)CC(C)(C)CNc1nn2c(-c3ccccc3)nnc2cc1C1CCC1`, the Potency is 13200 nM (active) in test [1]; 2960 nM (active) in [2]; 14800 nM (active) in test [4]; 2090 nM (active) in test [7]; 2960 nM (active) in [8]; 16600 nM (active) in [9]. The Potency in test [15] was 1180 nM (active). The Potency result in [12] is “inactive”.

For the compound `Cc1cn2cc(C(=O)N(C)CCO)cc(N[C@@H]3CCOc4cccc(C)c43)c2n1`, the Potency result in [1], in test [2], in [3], in test [4], in test [13] and in test [6] was “inactive” each time. The Potency entry in test [15], in [11] and in test [16] was “inactive” throughout.

As for `O=C1CCC[C@@H]2[C@H]3CCC[N+]4([O-])CCC[C@@H](CN12)[C@@H]34` (stereo partly drawn), the Potency result in test [1], in [2], in test [3], in test [12], in [4] and in [8] was “inactive” each time. For the same compound, the Potency result in test [9] was “inactive”. Further, in [17], the viability was 154% (active).

On to `Cc1cnc(Nc2ccc(F)cc2Cl)nc1-c1c[nH]c(C(=O)N[C@H](CO)c2cccc(Cl)c2)c1`, for which the Potency in [1] was 7430 nM (active); in [2], 4180 nM (active); in [3] it was 23500 nM (active); in test [4] it was 1050 nM (active); in [13], 7430 nM (active); in test [5] it was 526 nM (active). Further, the Potency in [7] was 7430 nM (active); in test [8], 9350 nM (active); in [18] it was 16600 nM (active); in test [15], 6620 nM (active); in test [10] it was 23500 nM (active); in test [11] it was 10500 nM (active).

With `Cc1cc(N2CCOCC2)cc2[nH]c(-c3c(NC[C@@H](O)c4cccc(Cl)c4)cc[nH]c3=O)nc12`, the Potency in test [1] was 66.2 nM (active); in [2], 526 nM (active); in [3], 5260 nM (active); in test [4] it was 418 nM (active); in [13], 52.6 nM (active); in test [6], 132 nM (active). In addition, the Potency in test [8] is 296 nM (active); in test [14] it was 1480 nM (active); in [18] it was 166 nM (active); in test [9] it was 83.3 nM (active); in test [15], 332 nM (active); in test [10], 16600 nM (active). Further, the Potency was 7430 nM (active) in test [11] and 93.5 nM (active) in test [16].

Take `Cc1c(Cn2c(C)nc3c(C(=O)O)cc(N4CCOCC4)cc32)cccc1C(F)(F)F`: the Potency in [1] was 5900 nM (active); in [2], 14800 nM (active); in test [13] it was 20900 nM (active); in test [6], 9350 nM (active); in test [8], 16600 nM (active); in [16] it was 93.5 nM (active). The Potency entry in [12], in test [4] and in test [11] was “inactive” in each case.

Consider `Cc1ccc(CN2CCNCC2)cc1NC(=O)CNc1ccc(F)c(F)c1`, for which the Potency result in test [1], in test [12], in test [13], in test [6], in [7] and in [14] was “inactive” throughout. Besides, the Potency entry in test [15], in test [11] and in [16] was “inactive” throughout. The Potency in test [19] is 3320 nM (active); in test [9], 5900 nM (active).

In the case of `Nc1ccc(C(=O)c2cc3c(ccc4ccccc43)[nH]2)cc1`, the Potency is 1870 nM (active) in [1]; 4180 nM (active) in [19]; 2960 nM (active) in test [3]; 2640 nM (active) in test [6]; 2640 nM (active) in [8]; 2640 nM (active) in test [10].

Turning to `CC1(C)CC(=O)c2c(C(F)(F)F)nn(-c3ccc(C(N)=O)c(NC4CCC(OC(=O)CN)CC4)c3)c2C1` (stereo not drawn), the Potency is 166 nM (active) in test [1]; 148 nM (active) in test [2]; 235 nM (active) in test [3]; 264 nM (active) in test [4]; 132 nM (active) in [13]; 148 nM (active) in [6]. The Potency in [7] is 132 nM (active); in test [8] it was 118 nM (active); in test [14], 132 nM (active); in [9] it was 187 nM (active); in test [15], 74.3 nM (active); in test [10] it was 187 nM (active). The Potency in test [11] is 132 nM (active); in [16], 148 nM (active).

Turning to `Nc1ccccc1NC(=O)c1ccc(CNc2nccc(-c3cccnc3)n2)cc1`, the Potency in [1] is 166 nM (active); in [2] it was 590 nM (active); in [3] it was 662 nM (active); in test [4], 1660 nM (active); in test [13], 1050 nM (active); in test [20], 469 nM (active). Moreover, the Potency in test [5] was 2640 nM (active); in test [6], 2640 nM (active); in test [7] it was 1320 nM (active); in test [8], 296 nM (active); in test [18] it was 2640 nM (active); in test [9], 833 nM (active). For the same compound, the Potency in test [15] is 2640 nM (active); in [10] it was 1320 nM (active); in [11] it was 469 nM (active); in test [16] it was 743 nM (active); in [17] it was 662 nM (active).

As for `Cc1[nH]c2ccccc2c1CCNCc1ccc(C=CC(=O)NO)cc1`, the Potency in [1] is 52.6 nM (active); in test [19], 148 nM (active); in [3], 41.8 nM (active); in test [13] it was 52.6 nM (active); in test [5] it was 148 nM (active); in test [8], 13.2 nM (active). Besides, the Potency in test [14] is 93.5 nM (active); in test [9] it was 20.9 nM (active); in [10] it was 59 nM (active); in [11], 52.6 nM (active).

The viability is a read-out of living cells in per cent, often relative to untreated cells.

The record behind these values is PubChem BioAssay (NCATS).
